Measurements taken from PubChem BioAssay (EPA / NIEHS).
“And” between values parts separate entries of the source, which are not always exact repeats. Equal values may be shown once. Results filed as inconclusive are left out. Some structures have more than one record in an assay (separate samples or runs), and their calls can disagree. The source made the active and inactive calls. Rule for the calls, unless noted: active = hit-call score of the fitted dose curve at least 0.9, where 1 is the maximum; inactive = score below 0.9.

Tests used:
[1] = CCTE_Shafer_MEA_acute_burst_percentage_std: CCTE's Neural Acute Assay for Standard Deviation of Burst Percentage, Shafer Lab (AID 2284018);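 note: fitted in the negative direction so actives lower burst percentage SD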
How it was run: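 Primary rat cortical neurons on 16-electrode MEA wells were recorded 40 min at baseline (DIV 13 or 15), then 40 min after compound (0.03-40 uM), at 37 C. Well value is SD across electrodes of spikes-in-bursts/total spikes; endpoint is percent change, DMSO-referenced.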

[2] = CCTE_Shafer_MEA_acute_per_network_burst_spike_number_mean: CCTE's Neural Acute Assay for Average Number of Spikes in a Network Burst, Shafer Lab (AID 2284019);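 for AC50: curve fitted for loss of signal so actives reduce spikes per network burst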
How it was run: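 Acute exposure of rat primary cortical networks (DIV 13/15) on MEAs; adaptive spike detection at 8x rms noise, 37 C. Percent change in spikes per network burst after 40 min with compound (0.03-40 uM), negative direction vs DMSO.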

[3] = CCTE_Shafer_MEA_acute_per_network_burst_spike_number_std: CCTE's Neural Acute Assay for Standard Deviation of Number of Spikes in a Network Burst, Shafer Lab (AID 2284020);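 note: fitted for decrease in spike-number SD versus DMSO so actives lower it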
How it was run: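 Acute MEA exposure, rat cortical neurons, 0.03-40 uM. Per-well % change versus own baseline; DMSO as negative control.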

[4] = CCTE_Shafer_MEA_acute_per_network_burst_electrodes_number_mean: CCTE's Neural Acute Assay for Mean Number of Electrodes in a Network Burst, Shafer Lab (AID 2284021);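 note: curves fitted for decreases only so hits reduce electrodes per burst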
How it was run: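 Primary rat cortical networks, mwMEA, 37 C. 20 min stabilization, 40 min baseline, compound 0.03-40 uM, 40 min re-record. Wells need >=10 active electrodes; percent change per well, negative fitting direction.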

[5] = CCTE_Shafer_MEA_acute_network_burst_percentage: CCTE's Neural Acute Assay for Percentage of Network Bursts, Shafer Lab (AID 2284022);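 note: curves fitted for loss so actives lower network burst percentage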
How it was run: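 Readout is the fraction of spikes falling in network bursts, expressed as per-well percent change from a 40-min pre-exposure baseline. Primary rat cortical neurons on MEA were exposed to 0.03-40 uM compound on DIV 13 or 15 and recorded for 40 min at 37 C.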

[6] = CCTE_Shafer_MEA_acute_cross_correlation_area: CCTE's Neural Acute Assay for Area of Cross Correlation, Shafer Lab (AID 2284024);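 note: area under pooled inter-electrode spike cross-correlation near zero lag as percent change from own baseline; curves fitted for loss of cross-correlation area so actives lower synchrony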
How it was run: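 Plates equilibrated 20 min at 37 C, then 40 min baseline was recorded, compound was added (0.03-40 uM), and a further 40 min was recorded. Wells needed ≥10 active electrodes (≥5 spikes/min) on exposure day.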

[7] = CCTE_Shafer_MEA_acute_cross_correlation_HWHM: CCTE's Neural Acute Assay for Cross Correlation at Half Width at Half Maximum, Shafer Lab (AID 2284026);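 note: percent change per well from pre-dose baseline in spike cross-correlogram half width; hits are a decrease in cross-correlogram half width relative to DMSO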
How it was run: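 Rat cortical neuron cultures on microelectrode arrays were equilibrated 20 min at 37 C, recorded 40 min at baseline, then 40 min after compound addition (0.03-40 uM, ≥3 wells). Spikes were detected at 8x rms noise after 300-5000 Hz band-pass filtering.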

[8] = CCTE_Shafer_MEA_dev_firing_rate_mean: CCTE's Neural Network Formation Assay for Mean Firing Rate, Shafer Lab (AID 2284031);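 for AC50: curve fitted for loss of firing so AC50 reflects decreased mean firing rate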
How it was run: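 Read-out: spike count/recording length, averaged over active electrodes, then AUC across days 5, 7, 9, 12. Rat cortical cultures on MEA; continuous 12-day exposure, media and treatment renewed DIV 5, 9; DMSO baseline.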

[9] = CCTE_Shafer_MEA_dev_per_burst_spike_percent: CCTE's Neural Network Formation Assay for Percent of Spikes in a Burst, Shafer Lab (AID 2284032);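 for AC50: fitted as a decrease in burst spike percentage below DMSO baseline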
How it was run: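 Value is trapezoidal AUC over recordings on days 5, 7, 9 and 12 of the well-mean fraction of spikes falling in single-electrode bursts; rat cortical cultures exposed continuously from plating, treatment renewed DIV 5 and 9, fitted downward against DMSO.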

[10] = CCTE_Deisenroth_AIME_384WELL_CTox_Active: Cytotoxicity Assessment (CTOX) in CCTE's 384-well Estrogen Receptor Transactivation Assay with AIME metabolic competence (metabolism positive), Deisenroth Lab (AID 2284037; active = hit-call score of the fitted dose curve at least 0.9, where 1 is the maximum;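 note: chemicals first conditioned 2 h by alginate-bound induced rat liver S9 before cells; activity means signal loss indicating cell death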)
How it was run: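 VM7Luc4E2 breast cells received medium pre-incubated 2 h with chemical over alginate microspheres holding induced male Sprague Dawley rat liver S9; viability read 24 h later by protease-substrate fluorescence. Loss of signal, bidirectional fit, 0.002–200 uM.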

[11] = CCTE_Deisenroth_AIME_384WELL_CTox_Inactive: Cytotoxicity Assessment (CTOX) in CCTE's 384-well Estrogen Receptor Transactivation Assay without AIME metabolic competence (metabolism negative), Deisenroth Lab (AID 2284039; active = hit-call score of the fitted dose curve at least 0.9, where 1 is the maximum;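 note: cell viability via live-cell protease substrate cleaved to fluorescent probe; cells exposed 24 h to medium preincubated 2 h with alginate-water beads without S9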)
How it was run: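 VM7Luc4E2 cells, metabolism-negative arm: test chemicals (0.002–200 uM, 10 points) pre-incubated 2 h with alginate-water microspheres, then medium transferred to cells for 24 h. Viability read as protease-substrate cleavage to fluorescent probe; loss-of-signal, bidirectional fitting.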

[12] = CCTE_Shafer_MEA_dev_active_electrodes_number: CCTE's Neural Network Formation Assay for Number of Active Electrodes, Shafer Lab (AID 2284040; active = hit-call score of the fitted dose curve at least 0.9, where 1 is the maximum;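 for AC50: potency for loss of active electrodes versus DMSO so lower counts are hits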)
How it was run: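 Developing rat cortical networks on MEAs, exposed DIV 0–12. Value is the AUC of active-electrode counts (≥5 spikes/min) from days 5, 7, 9, 12, relative to DMSO.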

[13] = CCTE_Shafer_MEA_dev_burst_rate: CCTE's Neural Network Formation Assay for Burst Rate, Shafer Lab (AID 2284042);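 for AC50: potency for loss of burst rate below DMSO control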
How it was run: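 Primary rat cortical neurons on PEI-coated 48-well MEA plates (laminin added with cells at plating) (16 electrodes/well), exposed from plating to day 12, dosing renewed at DIV 5 and 9. Burst rate averaged over active electrodes, recorded DIV 5, 7, 9, 12, summarized as AUC; loss versus DMSO.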

[14] = CCTE_Shafer_MEA_dev_bursting_electrodes_number: CCTE's Neural Network Formation Assay for Number of Bursting Electrodes, Shafer Lab (AID 2284043; active = hit-call score of the fitted dose curve at least 0.9, where 1 is the maximum;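 for AC50: potency is for loss of bursting electrodes relative to DMSO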)
How it was run: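 Counted: electrodes with burst rate ≥1 per 2 min in each well. Cells: primary rat cortex, 1.5 x 10^5/well, on 16-electrode MEA wells. Exposure: DIV 0–12, compound renewed DIV 5 and 9. Recording days 5, 7, 9, 12; AUC vs DMSO baseline.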

[15] = CCTE_Shafer_MEA_dev_per_burst_interspike_interval: CCTE's Neural Network Formation Assay for Burst Interspike Interval, Shafer Lab (AID 2284044);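 for AC50: potency for a decrease of within-burst interspike interval below DMSO level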
How it was run: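 Neurons from rat cortex plated onto PEI-coated MEA wells with laminin […] at 1.5 x 10^5 cells/well, then treated from day 0. Media and compound fully replaced on DIV 5 and 9. Extracellular spontaneous firing recorded four times; interspike interval per burst summarised as AUC.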

[16] = CCTE_Shafer_MEA_dev_burst_duration_mean: CCTE's Neural Network Formation Assay for Mean Burst Duration, Shafer Lab (AID 2284045);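 for AC50: curve fitted for loss meaning shorter burst duration than DMSO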
How it was run: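 Network-formation assay in primary rat cortical neurons; treatment spans twelve days of development. Mean burst duration per well is integrated by trapezoidal AUC and fitted in the loss-of-signal direction against DMSO baseline.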

[17] = CCTE_Shafer_MEA_dev_interburst_interval_mean: CCTE's Neural Network Formation Assay for Mean Interburst Interval, Shafer Lab (AID 2284046);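 note: well-mean interburst interval of bursting electrodes as AUC over four recording days; curve fitted for decrease in interburst interval relative to DMSO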
How it was run: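 Recordings on days 5, 7, 9 and 12 give well-mean interburst interval across actively bursting electrodes, summarized as area under the curve. Cultures: rat cortical neurons, continuous exposure from day 0, compound renewed at feeds; decrease analyzed versus DMSO.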

Measured: AC50

CN(C)[C@@H]1C(=O)C(C(N)=O)=C(O)[C@@]2(O)C(=O)C3=C(O)c4c(O)cccc4[C@@](C)(O)[C@H]3[C@H](O)[C@@H]12
inactive: [1] | [2] | [3] | [4] | [5] | [6] | [7] | [8] | [10] | [11] | [13] | [15] | [16] | [17]
active: [9] 50 µM | [12] 50 µM | [14] 22.7 µM

C[Si](Cn1cncn1)(c1ccc(F)cc1)c1ccc(F)cc1
inactive: [2] | [3] | [4] | [8] | [9] | [13] | [15] | [16] | [17]
active: [1] 4.31 µM | [5] 20 µM | [6] 1.67 µM | [7] 34.5 µM | [12] 4.26 µM | [14] 8.85 µM

CC(C)N(C(=O)SCC(Cl)=C(Cl)Cl)C(C)C
inactive: [2] | [6] | [8] | [11] | [13] | [16] | [17]
active: [1] 20 µM and 7.81 µM | [2] 5.79 µM | [3] 10.2 µM and 9.26 µM | [4] 11.5 µM and 5.51 µM | [5] 25.7 µM and 20 µM | [7] 20 µM and 15 µM | [9] 24.4 µM | [12] 27 µM | [14] 15 µM

CN1COCN(Cc2cnc(Cl)s2)C1=N[N+](=O)[O-]
inactive: [1] | [2] | [3] | [4] | [5] | [6] | [7] | [8] | [9] | [12] | [13] | [14] | [15] | [16] | [17]

CC(C)=CC1C(C(=O)OCN2C(=O)C3=C(CCCC3)C2=O)C1(C)C (stereo not drawn)
active: [1] 26.1 µM | [7] 28.6 µM
inactive: [2] | [3] | [4] | [5] | [6] | [8] | [9] | [12] | [13] | [14] | [15] | [16] | [17]

C=C(C)[C@H]1Cc2c(ccc3c2O[C@@H]2COc4cc(OC)c(OC)cc4[C@@H]2C3=O)O1
active: [1] 30.3 µM | [7] 30.7 µM | [8] 19.6 nM and 16.2 nM | [9] 24.4 nM and 20.6 nM | [12] 25.2 nM and 14.1 nM | [13] 17.3 nM and 6.73 nM | [14] 22.8 nM and 12.4 nM | [15] 36.4 nM and 32.6 nM | [16] 29.8 nM and 31 nM | [17] 41.4 nM and 31.6 nM
inactive: [2] | [3] | [4] | [5] | [6]

C[N+]1(C)CCCCC1
active: [12] 15 µM
inactive: [1] | [2] | [3] | [4] | [5] | [6] | [7] | [8] | [9] | [13] | [14] | [15] | [16] | [17]

CC(=NC#N)N(C)Cc1ccc(Cl)nc1
inactive: [1] | [2] | [3] | [4] | [5] | [6] | [7] | [8] | [9] | [12] | [13] | [14] | [15] | [16] | [17]

Nc1c(Cl)cc([N+](=O)[O-])cc1Cl
inactive: [2] | [6] | [7]
active: [1] 26.9 µM | [3] 37 µM | [4] 20 µM | [5] 26 µM

C#CCC1=C(C)C(OC(=O)C2C(C=C(C)C)C2(C)C)CC1=O (stereo not drawn)
inactive: [2] | [6] | [7] | [8] | [10] | [12] | [13] | [15] | [16] | [17]
active: [1] 19.9 µM | [3] 19.9 µM | [4] 5.78 µM | [5] 14.6 µM | [9] 9.95 µM | [11] 144 µM | [14] 4.27 µM

CC[C@H](C)[C@H]1O[C@]2(C=C[C@@H]1C)C[C@@H]1C[C@@H](C/C=C(\C)[C@@H](O[C@H]3C[C@H](OC)[C@@H](O[C@H]4C[C@H](OC)[C@@H](NC)[C@H](C)O4)[C@H](C)O3)[C@@H](C)/C=C/C=C3\CO[C@@H]4[C@H](O)C(C)=C[C@@H](C(=O)O1)[C@]34O)O2
active: [1] 48.5 nM and 2.98 µM | [2] 22.5 nM and 1.91 µM | [3] 23.7 nM and 1.5 µM | [4] 615 nM and 8.88 µM | [5] 43 nM and 1.55 µM | [6] 0.00626 µM | [7] 25.5 nM and 47.5 nM | [8] 6.97 nM and 2.42 nM | [9] 88.8 nM and 3.52 nM | [12] 55 nM and 4.37 nM | [13] 21.3 nM and 3.47 nM | [14] 43.5 nM and 3.01 nM | [15] 44.7 nM and 5.36 nM | [16] 20.1 nM and 1.89 nM | [17] 220 nM and 2.96 nM
inactive: [6]
